How the values were obtained:
Experiment in all cases: DAPPL (digital affinity profiling via proximity ligation, sequencing); 10 mM Tris-HCl pH 7.5, 50 mM NaCl, 1 mM DTT, 4% glycerol, room temperature, 30 min; GST-TFs on glutathione beads, 16-mer random dsDNA library, 0.1% formaldehyde crosslink after washing; high values mean tight binding
Settings in all cases: protein: recombinant; tags: N-terminal GST; dsDNA, one strand shown
ELK1 = target: T1, ELK1 (Homo sapiens, UniProt P19419 1-428)
T1 sequence: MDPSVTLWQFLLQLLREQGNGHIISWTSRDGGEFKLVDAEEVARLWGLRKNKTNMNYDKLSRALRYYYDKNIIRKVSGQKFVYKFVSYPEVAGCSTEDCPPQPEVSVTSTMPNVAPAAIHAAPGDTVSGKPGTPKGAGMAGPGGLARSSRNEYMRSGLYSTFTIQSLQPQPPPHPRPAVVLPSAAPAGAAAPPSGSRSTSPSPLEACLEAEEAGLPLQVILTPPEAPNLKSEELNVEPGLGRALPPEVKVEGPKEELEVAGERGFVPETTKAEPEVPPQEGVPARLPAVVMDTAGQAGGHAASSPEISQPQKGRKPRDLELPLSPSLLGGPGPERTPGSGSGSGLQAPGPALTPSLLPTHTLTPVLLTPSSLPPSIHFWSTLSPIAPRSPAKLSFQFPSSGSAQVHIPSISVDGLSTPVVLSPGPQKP
Outline: (§1)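 A tag-only sample was pooled with DNA-barcoded human transcription factors that had been expressed in yeast as GST fusions and captured on glutathione beads. The pools were incubated for 30 min at room temperature with 200 nmole of a random double-stranded 16-mer DNA library in Tris/NaCl/DTT/glycerol buffer, then washed, crosslinked with 0.1% formaldehyde, proximity-ligated (BsaI/T4 ligase, 1 h, 37 °C), PCR-amplified and sequenced on an Illumina NextSeq500. Binding signal is each hexamer's read frequency for a factor divided by its frequency for the tag-only sample.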

ELF1 = ELF1 (Homo sapiens, UniProt P32519 1-619)
Chain of ELF1 (P32519 whole entry): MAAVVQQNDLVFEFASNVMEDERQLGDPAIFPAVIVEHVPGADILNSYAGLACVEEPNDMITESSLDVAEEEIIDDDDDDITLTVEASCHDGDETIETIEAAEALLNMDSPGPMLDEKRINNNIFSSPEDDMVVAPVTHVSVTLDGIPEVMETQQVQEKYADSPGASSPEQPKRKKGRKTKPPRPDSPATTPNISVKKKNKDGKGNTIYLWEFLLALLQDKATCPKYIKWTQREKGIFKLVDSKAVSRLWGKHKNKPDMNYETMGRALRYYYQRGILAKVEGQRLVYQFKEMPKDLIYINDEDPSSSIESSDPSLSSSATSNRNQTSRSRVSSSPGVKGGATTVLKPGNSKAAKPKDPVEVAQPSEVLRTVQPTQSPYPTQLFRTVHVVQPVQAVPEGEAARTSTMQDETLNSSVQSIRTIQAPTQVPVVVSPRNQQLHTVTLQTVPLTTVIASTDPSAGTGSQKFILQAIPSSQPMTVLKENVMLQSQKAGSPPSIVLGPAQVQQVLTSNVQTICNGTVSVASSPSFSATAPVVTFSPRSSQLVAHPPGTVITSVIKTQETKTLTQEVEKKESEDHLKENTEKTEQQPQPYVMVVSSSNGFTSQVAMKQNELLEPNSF
Outline: as §1

ELK3 = target: T2, ELK3 (Homo sapiens, UniProt P41970 1-407)
T2 sequence: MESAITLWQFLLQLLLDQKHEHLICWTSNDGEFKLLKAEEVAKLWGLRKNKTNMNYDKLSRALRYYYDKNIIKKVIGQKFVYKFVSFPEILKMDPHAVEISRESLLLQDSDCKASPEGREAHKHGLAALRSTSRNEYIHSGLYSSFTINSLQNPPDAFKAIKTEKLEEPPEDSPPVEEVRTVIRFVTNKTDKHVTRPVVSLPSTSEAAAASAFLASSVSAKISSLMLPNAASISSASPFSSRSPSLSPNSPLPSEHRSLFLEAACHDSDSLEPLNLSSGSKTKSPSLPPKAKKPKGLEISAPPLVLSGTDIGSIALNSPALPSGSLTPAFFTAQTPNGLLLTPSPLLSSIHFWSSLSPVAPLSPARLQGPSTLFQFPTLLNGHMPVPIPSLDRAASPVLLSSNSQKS
Outline: as §1

SPIC = target: T3, SPIC (Homo sapiens, UniProt Q8N5J4 1-248)
T3 sequence: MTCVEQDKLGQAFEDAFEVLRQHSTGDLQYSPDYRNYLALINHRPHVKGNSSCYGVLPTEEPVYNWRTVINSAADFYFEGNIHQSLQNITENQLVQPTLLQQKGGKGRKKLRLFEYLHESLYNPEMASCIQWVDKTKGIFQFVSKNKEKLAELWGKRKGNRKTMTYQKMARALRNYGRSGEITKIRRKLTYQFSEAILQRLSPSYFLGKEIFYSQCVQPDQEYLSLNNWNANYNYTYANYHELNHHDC
Outline: as §1

ELF3 = target: T4, ELF3 (Homo sapiens, UniProt P78545 1-371)
T4 sequence: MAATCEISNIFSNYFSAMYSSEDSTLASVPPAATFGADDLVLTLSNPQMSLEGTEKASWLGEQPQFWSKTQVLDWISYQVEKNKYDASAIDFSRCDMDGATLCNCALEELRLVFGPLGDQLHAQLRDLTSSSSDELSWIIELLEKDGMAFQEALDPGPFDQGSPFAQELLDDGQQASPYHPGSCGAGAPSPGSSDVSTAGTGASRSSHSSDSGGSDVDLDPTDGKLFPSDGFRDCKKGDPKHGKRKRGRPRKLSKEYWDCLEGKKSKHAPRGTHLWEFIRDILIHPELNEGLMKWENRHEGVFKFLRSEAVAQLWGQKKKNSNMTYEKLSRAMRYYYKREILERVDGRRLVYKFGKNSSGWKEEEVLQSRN
Outline: as §1

CRX = CRX (Homo sapiens, UniProt O43186 1-299)
Chain of CRX (O43186 whole entry): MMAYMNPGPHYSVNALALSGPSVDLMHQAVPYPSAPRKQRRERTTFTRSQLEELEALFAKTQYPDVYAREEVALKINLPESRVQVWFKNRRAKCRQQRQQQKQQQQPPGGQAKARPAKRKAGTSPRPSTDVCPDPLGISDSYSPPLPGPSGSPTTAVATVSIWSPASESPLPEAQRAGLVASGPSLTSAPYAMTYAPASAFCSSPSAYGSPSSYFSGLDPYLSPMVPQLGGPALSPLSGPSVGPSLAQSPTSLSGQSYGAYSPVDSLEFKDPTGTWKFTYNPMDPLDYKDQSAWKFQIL
Outline: as §1

SPDEF = target: T5, SPDEF (Homo sapiens, UniProt O95238 1-335)
T5 sequence: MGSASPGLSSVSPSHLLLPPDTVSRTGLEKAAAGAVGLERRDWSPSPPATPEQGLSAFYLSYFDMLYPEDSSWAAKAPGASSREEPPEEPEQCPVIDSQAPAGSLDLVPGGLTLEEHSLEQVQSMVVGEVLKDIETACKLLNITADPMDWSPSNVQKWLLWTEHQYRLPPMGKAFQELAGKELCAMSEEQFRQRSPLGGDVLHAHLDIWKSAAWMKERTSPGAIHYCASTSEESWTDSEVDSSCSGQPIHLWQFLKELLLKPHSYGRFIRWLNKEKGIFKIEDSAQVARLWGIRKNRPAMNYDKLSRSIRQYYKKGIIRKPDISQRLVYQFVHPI
Outline: as §1

ERF = target: T6, ERF (Homo sapiens, UniProt P50548 1-548)
T6 sequence: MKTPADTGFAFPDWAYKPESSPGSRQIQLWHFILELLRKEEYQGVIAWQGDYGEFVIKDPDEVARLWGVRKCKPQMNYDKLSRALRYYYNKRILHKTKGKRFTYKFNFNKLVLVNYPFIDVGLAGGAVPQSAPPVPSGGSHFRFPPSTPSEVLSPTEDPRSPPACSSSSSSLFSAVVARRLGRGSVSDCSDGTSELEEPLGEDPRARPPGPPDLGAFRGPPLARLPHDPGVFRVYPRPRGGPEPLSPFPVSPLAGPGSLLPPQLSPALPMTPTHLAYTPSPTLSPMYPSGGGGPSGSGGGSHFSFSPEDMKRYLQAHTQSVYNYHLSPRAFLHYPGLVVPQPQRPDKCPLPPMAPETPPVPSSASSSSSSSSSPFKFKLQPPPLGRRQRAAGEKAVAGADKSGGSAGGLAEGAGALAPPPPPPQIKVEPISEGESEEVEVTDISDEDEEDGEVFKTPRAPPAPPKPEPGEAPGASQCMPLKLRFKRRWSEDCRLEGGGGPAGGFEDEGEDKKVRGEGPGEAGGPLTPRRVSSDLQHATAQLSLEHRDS
Outline: as §1

ETV3L = target: T7, ETV3L (Homo sapiens, UniProt Q6ZN32 1-361)
T7 sequence: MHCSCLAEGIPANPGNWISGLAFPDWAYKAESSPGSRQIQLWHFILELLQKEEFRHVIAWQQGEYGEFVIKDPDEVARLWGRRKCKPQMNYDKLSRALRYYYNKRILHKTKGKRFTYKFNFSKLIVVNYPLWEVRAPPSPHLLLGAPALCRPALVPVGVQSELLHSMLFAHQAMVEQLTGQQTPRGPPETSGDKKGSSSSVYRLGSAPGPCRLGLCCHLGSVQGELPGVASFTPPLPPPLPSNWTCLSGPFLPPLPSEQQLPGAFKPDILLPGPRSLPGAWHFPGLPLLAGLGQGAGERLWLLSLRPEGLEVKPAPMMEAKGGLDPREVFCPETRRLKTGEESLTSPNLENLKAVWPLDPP
Outline: as §1

ERG = target: T8, ERG (Homo sapiens, UniProt P11308 1-479)
T8 sequence: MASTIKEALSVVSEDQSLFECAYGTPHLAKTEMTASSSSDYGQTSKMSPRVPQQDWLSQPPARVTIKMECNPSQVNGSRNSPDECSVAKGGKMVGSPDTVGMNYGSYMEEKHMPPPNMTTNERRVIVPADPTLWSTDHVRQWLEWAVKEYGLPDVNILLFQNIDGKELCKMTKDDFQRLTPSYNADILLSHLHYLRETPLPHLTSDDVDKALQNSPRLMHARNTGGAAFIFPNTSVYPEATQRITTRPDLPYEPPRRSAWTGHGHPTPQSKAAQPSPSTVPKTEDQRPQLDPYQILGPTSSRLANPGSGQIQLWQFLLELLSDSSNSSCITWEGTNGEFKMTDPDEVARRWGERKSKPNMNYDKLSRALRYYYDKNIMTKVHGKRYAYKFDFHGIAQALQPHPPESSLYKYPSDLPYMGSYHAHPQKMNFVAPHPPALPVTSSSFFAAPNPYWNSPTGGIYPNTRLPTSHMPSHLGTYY
Outline: as §1

EHF = target: T9, EHF (Homo sapiens, UniProt Q9NZC4 1-300)
T9 sequence: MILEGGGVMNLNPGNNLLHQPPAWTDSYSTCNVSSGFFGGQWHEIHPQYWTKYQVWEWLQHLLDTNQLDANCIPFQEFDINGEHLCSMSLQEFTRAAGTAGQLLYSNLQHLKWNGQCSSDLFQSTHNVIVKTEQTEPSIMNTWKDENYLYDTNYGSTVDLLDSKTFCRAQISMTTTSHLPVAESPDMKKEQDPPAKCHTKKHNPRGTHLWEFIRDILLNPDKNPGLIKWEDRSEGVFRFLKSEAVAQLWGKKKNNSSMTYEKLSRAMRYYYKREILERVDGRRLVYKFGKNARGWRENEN
Outline: as §1

SPI1 = SPI1 (Homo sapiens, UniProt P17947 1-270)
Outline: as §1

SPIB = SPIB (Homo sapiens, UniProt Q01892 1-262)
Chain of SPIB (Q01892 whole entry): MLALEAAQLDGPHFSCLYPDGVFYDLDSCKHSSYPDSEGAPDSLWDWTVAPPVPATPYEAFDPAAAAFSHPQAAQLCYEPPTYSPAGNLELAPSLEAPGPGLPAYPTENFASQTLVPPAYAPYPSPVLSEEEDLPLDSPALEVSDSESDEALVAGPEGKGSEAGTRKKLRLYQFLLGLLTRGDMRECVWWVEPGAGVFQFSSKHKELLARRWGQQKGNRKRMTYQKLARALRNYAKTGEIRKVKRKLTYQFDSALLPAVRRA
Outline: as §1

ETV7 = target: T10, ETV7 (Homo sapiens, UniProt Q9Y603 1-341)
T10 sequence: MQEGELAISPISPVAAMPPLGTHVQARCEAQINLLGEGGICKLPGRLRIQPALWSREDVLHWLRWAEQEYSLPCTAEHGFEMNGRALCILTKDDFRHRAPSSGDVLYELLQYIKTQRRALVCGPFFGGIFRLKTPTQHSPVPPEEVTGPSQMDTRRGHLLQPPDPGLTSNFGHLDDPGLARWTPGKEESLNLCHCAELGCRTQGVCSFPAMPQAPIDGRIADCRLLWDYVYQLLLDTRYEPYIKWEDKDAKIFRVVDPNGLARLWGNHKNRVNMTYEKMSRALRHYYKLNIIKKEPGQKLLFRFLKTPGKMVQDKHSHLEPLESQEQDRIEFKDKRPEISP
Outline: as §1

ELF5 = target: T11, ELF5 (Homo sapiens, UniProt Q9UKW6-2 1-255)
T11 sequence: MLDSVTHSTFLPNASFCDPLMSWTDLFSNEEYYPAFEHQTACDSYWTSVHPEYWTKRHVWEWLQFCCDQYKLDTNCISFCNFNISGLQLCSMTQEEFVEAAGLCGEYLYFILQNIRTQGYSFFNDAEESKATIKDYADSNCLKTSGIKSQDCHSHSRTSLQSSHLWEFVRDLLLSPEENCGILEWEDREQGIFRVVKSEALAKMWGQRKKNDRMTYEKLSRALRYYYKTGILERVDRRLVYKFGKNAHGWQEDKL
Outline: as §1

ETV6 = ETV6 (Homo sapiens, UniProt P41212 1-452)
Chain of ETV6 (P41212 whole entry): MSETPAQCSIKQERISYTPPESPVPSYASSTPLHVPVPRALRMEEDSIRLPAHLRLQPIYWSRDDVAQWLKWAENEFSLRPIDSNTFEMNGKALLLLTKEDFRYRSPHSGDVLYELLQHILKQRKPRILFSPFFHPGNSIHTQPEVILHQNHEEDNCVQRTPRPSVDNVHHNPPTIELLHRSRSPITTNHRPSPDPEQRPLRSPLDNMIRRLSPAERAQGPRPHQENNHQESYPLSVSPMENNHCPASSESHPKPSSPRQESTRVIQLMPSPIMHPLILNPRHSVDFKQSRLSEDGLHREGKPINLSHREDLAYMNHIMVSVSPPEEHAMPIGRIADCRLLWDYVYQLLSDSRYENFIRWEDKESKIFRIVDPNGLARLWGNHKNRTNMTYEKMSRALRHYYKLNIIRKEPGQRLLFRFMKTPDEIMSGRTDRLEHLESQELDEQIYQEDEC
Outline: as §1

With GATCAC the binding signal (ELK1) was 1.01 fold enrichment (6-mer frequency, TF over GST control), the binding signal (ELF1) was 1.02 fold enrichment (6-mer frequency, TF over GST control) and the binding signal (ELK3) was 1.16 fold enrichment (6-mer frequency, TF over GST control). The binding signal (SPIC) was 1.01 fold enrichment (6-mer frequency, TF over GST control), the binding signal (ELF3) was 1.04 fold enrichment (6-mer frequency, TF over GST control) and the binding signal (CRX) was 1.09 fold enrichment (6-mer frequency, TF over GST control). For the same sequence, the binding signal (SPDEF) was 1 fold enrichment (6-mer frequency, TF over GST control).

With AGCACG the binding signal (SPIC) was 1.02 fold enrichment (6-mer frequency, TF over GST control) and the binding signal (ERF) was 1.01 fold enrichment (6-mer frequency, TF over GST control).

GCCATC was tested, and the binding signal (SPIC) was 1.17 fold enrichment (6-mer frequency, TF over GST control) and the binding signal (ETV3L) was 1.03 fold enrichment (6-mer frequency, TF over GST control).

In the case of AGGGAA, the binding signal (ERG) is reported as 1.02 fold enrichment (6-mer frequency, TF over GST control), the binding signal (EHF) is reported as 1.04 fold enrichment (6-mer frequency, TF over GST control) and the binding signal (SPI1) is reported as 1.39 fold enrichment (6-mer frequency, TF over GST control). For the same sequence, the binding signal (SPIB) was 1 fold enrichment (6-mer frequency, TF over GST control), the binding signal (SPIC) was 1.01 fold enrichment (6-mer frequency, TF over GST control) and the binding signal (ELF3) was 1.01 fold enrichment (6-mer frequency, TF over GST control). For the same sequence, the binding signal (ETV7) was 1.06 fold enrichment (6-mer frequency, TF over GST control), the binding signal (ELF5) was 1.24 fold enrichment (6-mer frequency, TF over GST control) and the binding signal (ETV6) was 1.03 fold enrichment (6-mer frequency, TF over GST control).

Reference: PMC7862700, “An all-to-all approach to the identification of sequence-specific readers for epigenetic DNA modifications on cytosine”
